Screening data (PubChem BioAssay)
Most compounds without a hit are left out; they make up all but 7.4% or so of the library.
MITF inh = MITF inhibition; TRPM1 promoter luciferase, luminescence, 24 h; inhibition, % (no concentration beside the values); 37,000 compounds, 0.28% hits; AID 2240; in the data active = inhibition above about 85%; inconclusive = no clear call, values can overlap the other calls; inactive = below about 68%;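 also: human melanocyte line stably carrying TRPM1 promoter luciferase reporter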
YB-1 expression = YB-1 expression inhibition. U2OS, qRT-PCR YB-1 vs CDIP delta delta Cp, 16 h; active compounds read high; zero = DMSO, each unit about twofold. delta delta Cp (YB-1 minus CDIP) (concentration not given with the values). 30,000 compounds, 0.37% hits. AID 434959;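 active = delta delta Cp rounded down to an integer at or above 3, about 3 SD of DMSO wells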;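 also: higher means less YB-1 transcript or more CDIP transcript relative to DMSO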
NOMO-1 viab = STK33 inhibitor candidate reducing NOMO-1 cell viability; NOMO-1 AML viability, CellTiter-Glo luminescence, 72 h; 37,000 compounds, 7.5% hits; inhibition, % (no concentration beside the values); in the data active = inhibition above about 80%; inconclusive = no clear call, values can overlap the other calls
PD-1 reversal = activators reversing PD-1 mediated T-cell inhibition. activation, % (concentration not given with the values). 29,000 tested, under 10 active. primary human CD4 T cells, PD-L1 beads, CellTiter-Glo 96 h; call rule not given here;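 also: 0% = median vehicle wells and 100% = positive control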
Shh pathway inh = Sonic Hedgehog pathway inhibition; 22,000 compounds, 2.1% hits; inhibition, % (no concentration beside the values); Shh-LIGHT2 Gli-luciferase reporter, 30 h; AID 2313;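 active = mean inhibition across valid replicates above about 65%, limit read from the data; inconclusive = mean under the limit, yet half or more replicates past it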;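 also: pathway switched on by Shh-conditioned medium diluted 1 in 25 in low serum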
* hit, by the source's call; ? = inconclusive; . = not tested or not shown.

SMILES	MITF inh	YB-1 expression	NOMO-1 viab	PD-1 reversal	Shh pathway inh
Cc1noc(C)c1NC(=O)Nc1ccc2c(c1)CC(=O)N([C@H](C)CO)C[C@H](C)[C@H](CN(C)Cc1ccc(C(=O)O)cc1)O2	-3.2	0.18	20.8	0.3	-11.7
C[C@H]1CN([C@@H](C)CO)C(=O)Cc2cc(NS(=O)(=O)c3cccs3)ccc2O[C@H]1CN(C)C(=O)Nc1ccccc1	-14.5	0.173	21.5	0.6	.
C[C@H](CO)N1C[C@H](C)[C@H](CN(C)Cc2ccc(C(F)(F)F)cc2)Oc2c(NC(=O)c3nc4ccccc4s3)cccc2C1=O	35.3	0.118	95.6*	-7.2	-1.6
CSc1ncc(Cl)c(C(=O)Nc2nnc(SCc3ccccc3)s2)n1	0.7	.	8.4	.	.
CCCCC[C@H](O)/C=C/[C@H]1C=CC(=O)[C@@H]1CCCCCCC(=O)O	-7.5	0.541	37.0	-1.9	-8.3
O=[N+]([O-])c1cccc(NC(=S)Nc2nn(Cc3ccc(Cl)c(Cl)c3)cc2Br)c1	16.8	.	15.8	-1.4	.
COC(=O)COc1cccc(NC(=O)c2ccc(Br)cc2)c1	12.7	.	119.4*	-2.9	.
CCn1c2ccccc2n2c(SCc3nc4ccccc4[nH]3)nnc12	4.3	.	16.8	-0.2	.
C[C@@H]1CN([C@@H](C)CO)C(=O)c2cccc(NC(=O)c3nc4ccccc4s3)c2O[C@H]1CN(C)Cc1ccc(C(=O)Nc2ccccc2N)cc1	23.2	-0.425	118.4*	-1.0	.
C[C@@H]1CN([C@H](C)CO)C(=O)Cc2cc(NS(=O)(=O)c3ccc(Cl)cc3)ccc2O[C@@H]1CN(C)Cc1ccc(C(=O)O)cc1	-10.6	0.0819	-10.5	0.1	.
C[C@H](CO)N1C[C@H](C)[C@@H](CN(C)Cc2ccc(Oc3ccccc3)cc2)Oc2c(NC(=O)c3nc4ccccc4s3)cccc2C1=O	16.0	1.43	86.7*	-2.4	-15.1
CCOC(=O)CC1Sc2ccccc2N=C1SCC(=O)Nc1cccc(C(F)(F)F)c1 (centres undefined)	-6.7	1.12	126.5*	-5.1	6.4
Cc1cccc(NC(=O)c2ccc(OC(C)C(=O)Nc3ccccc3C(F)(F)F)cc2)c1C (centres undefined)	45.7	.	113.0*	-2.6	.
O=C(CSc1nnc(-c2cccc(F)c2)n1-c1ccccc1)Nc1ccc(F)cc1	6.9	.	41.8	.	.
CCN1C(=O)c2cccc3c(S(=O)(=O)N4CCCC4C(=O)O)ccc1c23 (centres undefined)	-23.9	.	-8.3	0.7	.
C[C@H](CO)N1C[C@H](C)[C@H](CN(C)Cc2ccc(C(=O)Nc3ccccc3N)cc2)Oc2ccc(NS(=O)(=O)c3ccc(Cl)cc3)cc2C1=O	7.1	-0.584	96.3*	0.7	.
C[C@@H]1CN([C@H](C)CO)C(=O)Cc2cc(NC(=O)Nc3ccc(C(F)(F)F)cc3)ccc2O[C@H]1CN(C)CC1CCCCC1	26.8	0.07	116.4*	-9.2	20.8
C=CCNC1=C2C[C@@H](C)C[C@H](OC)[C@H](O)[C@@H](C)/C=C(\C)[C@H](OC(N)=O)[C@@H](OC)C=C/C=C(/C)C(=O)NC(=CC1=O)C2=O	15.4	-0.0321	119.0*	.	107.5*
C=C1CCC2[C@](C)(CO)[C@H](O)CC[C@@]2(C)[C@@H]1C/C=C1/C(=O)OC[C@H]1O (some centres undefined)	28.5	-0.0438	97.9*	-47.5	93.1*
C[C@H]1CN([C@@H](C)CO)C(=O)c2cc(NC(=O)CCCN(C)C)ccc2O[C@H]1CN(C)Cc1ccncc1	-6.1	0.209	10.0	6.8	.
C[C@@H]1CN([C@@H](C)CO)C(=O)c2cc(NC(=O)Nc3ccc(C(F)(F)F)cc3)ccc2O[C@H]1CN(C)Cc1ccc(C(F)(F)F)cc1	10.4	0.447	116.6*	-12.2	.
C[C@@H]1CN([C@H](C)CO)C(=O)Cc2cc(NC(=O)CCCCCC(=O)Nc3ccccc3N)ccc2O[C@@H]1CN(C)C	-7.1	-0.561	48.4	1.5	.
COC(=O)COc1cccc(NC(=O)c2ccc(Cl)cc2)c1	7.4	.	113.6*	.	.
C[C@H]1CN([C@@H](C)CO)C(=O)Cc2cc(NC(=O)NC3CCCCC3)ccc2O[C@@H]1CN(C)Cc1ccccc1	-3.2	-0.549	27.3	2.0	-14.3
CCCCCCCC(O)C(O)C1CC(OC)=CC(=O)O1 (centres undefined)	-0.6	-0.0397	5.2	0.3	-8.5
SMILES	MITF inh	YB-1 expression	NOMO-1 viab	PD-1 reversal	Shh pathway inh
C[C@H]1CN([C@@H](C)CO)C(=O)Cc2cc(NS(=O)(=O)c3ccccc3)ccc2O[C@@H]1CN(C)Cc1ccccc1	-1.7	0.121	31.3	0.6	23.1
COC(=O)C1=C(C)NC(C)=C(C(=O)OC)C1c1ccc(C(C)C)cc1	-23.7	0.118	110.2*	-0.1	40.4
CS(=O)(=O)N(CC(=O)Nc1ccc(F)c(F)c1)c1cccc(Cl)c1	2.6	.	30.8	-1.7	.
CCn1c(SCC(=O)Nc2ccc(Cl)c(Cl)c2)nnc1-c1cc2cccc(OC)c2o1	35.9	.	99.8*	.	.
C[C@H]1CN([C@@H](C)CO)C(=O)c2cc(NC(=O)Nc3ccc(F)cc3)ccc2O[C@@H]1CN(C)C(=O)Nc1cccc2ccccc12	-6.0	0.113	-5.8	1.0	-54.2
Cc1ccc(S(=O)(=O)N(C)C[C@@H]2Oc3ncc(-c4cccc(C(F)(F)F)c4)cc3C(=O)N([C@H](C)CO)C[C@@H]2C)cc1	.	-0.306	.	.	.
CCOC(=O)c1cnc2ccc(OCC)cc2c1NC(C)CC (centres undefined)	52.7	-0.391	117.1*	-20.6	34.1
Cc1nc([N+](=O)[O-])c(Sc2nc3ccccc3[nH]2)n1Cc1ccccc1	15.7	.	101.2*	-13.8	.
COc1ccc2nc(Sc3c([N+](=O)[O-])nc(C)n3Cc3ccccc3)[nH]c2c1	53.4	.	102.3*	-14.0	.
CC(C)(C)C1CCc2c(sc(NC(=O)COc3ccc(Cl)cc3)c2C(N)=O)C1 (centres undefined)	-6.3	.	89.1*	.	.
Cc1ccc(S(=O)(=O)Nc2ccc3c(c2)C(=O)N([C@H](C)CO)C[C@H](C)[C@@H](CN(C)Cc2ccc(Oc4ccccc4)cc2)O3)cc1	-1.4	0.188	5.6	-0.1	.
COc1ccc(NC(=O)Nc2ccc3c(c2)CC(=O)N([C@@H](C)CO)C[C@@H](C)[C@@H](CN(C)Cc2ccc(Oc4ccccc4)cc2)O3)cc1	13.7	0.00291	60.4	.	28.0
C[C@H](CO)N1C[C@H](C)[C@H](CN(C)S(=O)(=O)c2ccc(F)cc2)Oc2c(NC(=O)Nc3ccc(F)cc3)cccc2C1=O	-14.5	0.0283	29.7	.	100.6*
Cc1cc2nnc(SCC(=O)c3cc(C)n(Cc4ccccc4)c3C)n2c2ccccc12	-11.5	0.326	131.2*	1.7	.
O=C(CC1(O)C(=O)Nc2ccc(I)cc21)c1ccccn1 (centres undefined)	16.2	.	89.9*	.	.
COc1ccc(NC(=O)N(C)C[C@@H]2Oc3ccc(NC(=O)Nc4ccc(C(F)(F)F)cc4)cc3C(=O)N([C@@H](C)CO)C[C@H]2C)cc1	2.0	0.22	35.2	0.0	-2.7
